This is part of a sample that, as a whole, favours compounds with a hit. Of some 83,000 tested, about 20% had one in any assay.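 Treatment: one concentration, 48 hours, 96-well format. Scoring: percent growth, with anything below 10 considered active.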 Values without a mark were called inactive. Activity calls are given as the source filed them.
How the values were obtained:
Test in all cases: NCI-60 one-dose screen, 48 h (100 = growth as untreated, 0 = no growth, -100 = all killed)
Settings in all cases: 10 µM unless noted
[1] = tested on: HT29 colon
[2] = tested on: SNB-75 CNS
[3] = tested on: SNB-19 CNS
[4] = tested on: PC-3 prostate
[5] = tested on: SK-MEL-5 melanoma
[6] = tested on: UACC-62 melanoma
[7] = tested on: LOX IMVI melanoma
[8] = tested on: SK-MEL-28 melanoma
[9] = tested on: SK-MEL-2 melanoma
[10] = tested on: U251 CNS

Compound | growth [1] | growth [2] | growth [3] | growth [4] | growth [5] | growth [6] | growth [7] | growth [8] | growth [9] | growth [10] [%]
Clc1ccc2c(NCCCn3ccnc3)c3oc4ccc(Cl)cc4c3nc2c1 | 80.9% | 70.2% | 82.8% | 73.8% | 86.8% | 94.6% | 22.4% | 94% | 113% | 
CCOC(=O)c1c(Nc2ccccc2)nn2c(N)c(C#N)c(-c3ccc(F)cc3)nc12 | 97% | 82.4% | 94% | 80.3% | 88.7% |  |  |  | 100% | 
O=C(CSc1nc2sc3c(c2c(=O)n1-c1ccc(Cl)cc1)CCCC3)NNC(=O)Nc1cccc(C(F)(F)F)c1 | 26.2% | 36.3% | 21.8% | 7.37% (active) | 35.4% | 17.3% | -17% (active) | 33.2% | -8.08% (active) | 
O=C(CCN1C(=O)/C(=C/c2ccccc2F)SC1=S)N1CCOCC1 | 87.1% | 94% | 99% | 108% | 96.9% | 82.7% | -34.1% (active) |  | 113% | 
Nc1cc(-c2c[nH]c3ccc(F)cc23)nc2cc(-c3c[nH]c4ccc(F)cc34)nn12 | -60.9% (active) | 79% | 106% | 78.8% | 92.8% | 104% | -18.8% (active) | 109% | 116% | 
COc1ccc(N/N=C/c2c(-c3ccc(S(C)(=O)=O)cc3)nc3ccccn23)cc1 | 64.4% | 62.6% | 78.6% | 29.1% | 59.5% | 10.8% | 16.6% | 51.5% | 53.8% | 
COc1ccc(/C=N/Nc2ccnc3cc(Cl)ccc23)cc1Cl | -55.3% (active) | -88.5% (active) | -79.2% (active) | -24.9% (active) | -93.5% (active) |  | -35.5% (active) | -92.4% (active) | -88% (active) | 
O=C(CSc1nc2sc3c(c2c(=O)n1-c1ccc(Cl)cc1)CCCC3)N/N=C/c1ccc(F)cc1 | 60.6% |  | 101% | 87.1% | 103% | 97% | 95.9% |  |  | 67.1
CC(=O)Oc1ccccc1C(=O)Nc1cc(C(C)C)ccc1C | 91.5% | 26.1% | 17.5% | 22.1% | -31.9% (active) | 16.9% | 12.4% | 18% | -22.9% (active) | 
c1ccc2c(NCCCn3ccnc3)c3oc4ccccc4c3nc2c1 | -24% (active) | 17.8% | 11.9% | 5.76% (active) | 9.52% (active) | -14.9% (active) | -61.6% (active) | 9.69% (active) | -27.2% (active) | 
COc1ccccc1C(=O)CSc1nc(Nc2ccc(S(N)(=O)=O)cc2)c2ccccc2n1 | 102% | 106% | 85.7% | 92.6% | 91.7% | 88.6% | 16.1% | 96.8% | 98.1% | 
COC(=O)C1CCCN(S(=O)(=O)/N=C2\NC(=O)NC2=C(Cl)Cl)C1 (stereo unspecified) | 116% | 125% | 94.6% | 101% | 101% | 94% |  |  | 106% | 
CC(O)C(NC(=O)C1CCCN1C(=O)CNC(=O)C1CC(=O)NCC(=O)NC(Cc2c[nH]c3ccccc23)C(=O)NC(Cc2ccc(O)cc2)C(=O)NCC(=O)NC(CO)C(=O)NC(CCC(N)=O)C(=O)NC(Cc2c[nH]c3ccccc23)C(=O)N1)C(=O)NCC(=O)NC(CCC(N)=O)C(=O)NC(CCCNC(=N)N)C(=O)NC(CC(=O)O)C(=O)O (stereo unspecified) | 106% | 92.4% | 96.6% | 76.7% | 101% | 94.9% |  | 99.6% | 116% | 
Fc1ccc(-c2cc3nc(C(Cl)Cl)nc(-c4ccccc4)n3n2)cc1 | -41.4% (active) | -30% (active) | -6.52% (active) | -24.5% (active) | 75.2% | 36.2% | 86.9% | -7.7% (active) | 53.5% | 
